Among the data in PubChem BioAssay AID463173 (ICCB-Longwood Screening Facility, Harvard Medical School, 2010) are survival values, retold here.

Out of some 52,000 compounds screened, about 4,300 (8.3%) were called active. Cut-off read from the data, not from the text of the source: active = survival mostly below about 52% (no sharp cut-off); inactive = mostly above about 56%. What follows is part of a selection rich in actives, with near analogues and random picks from the rest.

The subject of this assay is DeltatarO mutant. Briefly: growth inhibition of S. aureus wild type versus tarO mutant, primary screen, teichoic acid synthesis inhibitors, RN4220, OD600 (AID 463173). The following applies: OD600, 18 h, stronger effect = lower value, screened at 18.75 µg/mL (by protocol).
As to `CN(C(=O)CCc1nc(-c2ccccc2F)no1)c1ccc(Cl)cc1`, the survival was 56% (inactive).

`COc1ccc(/C=C/c2nc3ccccc3c(=O)n2-c2cccc(C(F)(F)F)c2)cc1`: the survival was 91% (inactive).

Take `Cc1ccc(OCCn2c(COc3ccc(Cl)cc3)nc3ccccc32)cc1`: the survival is 65% (inactive).

Regarding `COc1ccccc1CNC(=O)c1c(O)nc2c(C)cccn2c1=O`, the survival was 69% (inactive).

Take `O=C(O)c1ccc(-c2nc3ccccc3[nH]2)cc1`: the survival was 86% (inactive).

As for `Cc1ccc(Cl)cc1N1CCN(C(=O)CCCCCn2c(=O)[nH]c3ccccc3c2=O)CC1`, the survival was 78% (inactive).

Consider `Cc1ccccc1NCc1nc2ccccc2n1CCOc1ccccc1`, for which the survival was 0% (active).

Take `CCOC(=O)C1CCN(C(=O)CSc2n[nH]c(-c3ccccc3)n2)CC1`: the survival is 97% (inactive).

`COc1ccc(NC(=O)c2cc3c([nH]c2=O)CC(c2ccccc2)CC3=O)cc1` (stereo unspecified): the survival was 91% (inactive).

On to `Cc1cc(C)c(NC(=O)CCS(=O)(=O)c2cc3c(cc2Cl)NC(=O)CO3)c(C)c1`, for which the survival is 80% (inactive).

As to `O=C(Nc1ccccc1F)c1ccc2c(Cl)c3c(nc2c1)CCC3`, the survival was 21% (active).

In the case of `CCOC(=O)c1c(C)n(-c2ccccc2)c2ccc(OC(=O)c3ccccc3NC(=O)C(C)(C)C)cc12`, the survival was 55% (inactive).

For the compound `Cc1ccccc1-n1nc(CO)c(C(=O)NCCc2ccccc2)n1`, the survival is 86% (inactive).

For the compound `COc1ccc2c(c1)Cc1sc(NC(=O)c3cccc(C)c3)nc1-2`, the survival was 18% (active).

Consider `CN(C)c1ccc(-c2nc3ccc(Cl)cn3c2Nc2ccc3c(c2)OCCO3)cc1`, for which the survival is 143% (inactive).

As for `COc1ccc(N(CC(=O)Nc2cccc(Cl)c2C)S(=O)(=O)c2c(C)nn(C)c2C)cc1`, the survival is 62% (inactive).

For the compound `CCCCc1c(C(=O)O)cccc1C(=O)O`, the survival was 103% (inactive).

Take `Cc1ccc(CNC(=O)C(NS(=O)(=O)c2cccs2)C(C)C)cc1` (stereo unspecified): the survival is 61% (inactive).

Take `CCN(CC)c1ccc(-c2nc(-c3ccccn3)no2)cc1[N+](=O)[O-]`: the survival was 41% (active).

Take `COc1ccc2nc(SCC(O)c3cccc(Br)c3)[nH]c2c1` (stereo unspecified): the survival is 76% (inactive).

For `O=C(Nc1ccc(C(=O)OCc2cc(=O)n3c4c(sc3n2)CCCC4)cc1)c1ccc(F)cc1`, the survival was 101% (inactive).

Regarding `O=S(=O)(c1ccc(Cl)cc1)c1nc(-c2cccs2)oc1N1CCCCC1`, the survival was 45% (active).

For `Cc1c(Cl)cccc1NC(=O)CC(c1cccs1)N1Cc2ccccc2C1=O` (stereo unspecified), the survival was 32% (active).

With `Cc1ccccc1NCc1cccn1-c1nnc(N2CCOCC2)s1`, the survival is 112% (inactive).

For the compound `Cc1cc(C)cc(NC(=O)c2cc(S(=O)(=O)N3CCc4ccccc43)cn2C)c1`, the survival is 63% (inactive).

As to `COc1ccc(-c2oc3ncn4nc(-c5ccccc5O)nc4c3c2-c2ccc(OC)cc2)cc1`, the survival was 62% (inactive).

On to `CC(=O)c1ccc(Nc2cc(C)nc3nc(Cc4ccccc4)nn23)cc1`, for which the survival is 64% (inactive).

For the compound `COc1cc(C2N=C(N)Nc3nc4ccccc4n32)ccc1OCCC(C)C` (stereo unspecified), the survival was 68% (inactive).

Regarding `Cc1ccc(NC(=O)Cn2c(=O)n(Cc3nc(-c4ccccc4)no3)c(=O)c3cc4c(cc32)OCO4)cc1C`, the survival was 77% (inactive).

With `O=C1CN(C(=O)Cc2ccccc2)C(c2ccc(F)cc2)c2cc(Br)ccc2N1` (stereo unspecified), the survival was 61% (inactive).

`Cc1ccc(S(=O)(=O)C(CNC(=O)c2ccc(F)c(F)c2)c2ccco2)cc1` (stereo unspecified): the survival was -5% (active).

In the case of `Cc1cc(C)cc(OCc2cc(=O)n3cc(C)sc3n2)c1`, the survival is 81% (inactive).

As for `C#CCN1C(=O)C(O)(CC(=O)c2ccc(OC)c(OC)c2)c2cc(Br)ccc21` (stereo unspecified), the survival was 78% (inactive).

On to `O=C1C2C3c4ccccc4C(c4ccccc43)C2C(=O)N1C(CO)(CO)CO` (stereo unspecified), for which the survival is 102% (inactive).

As to `CCOc1ccc(CN2CCc3nc(N4CCN(c5ccccn5)CC4)ncc3C2)cc1OC`, the survival is 120% (inactive).

As to `Cc1ccc(NC(=O)C2CCCN2S(=O)(=O)c2ccc3nc(-c4ccccc4)[nH]c3c2)cc1C` (stereo unspecified), the survival was 92% (inactive).

For `COc1ccc(-c2ccc(CCC(=O)O)n2CC(=O)Nc2cccc(Cl)c2C)cc1`, the survival was 46% (inactive).

As to `O=C(CSc1nc2c([nH]c3ccccc32)c(=O)n1-c1ccc(F)cc1)NCc1ccco1`, the survival was 81% (inactive).

For the compound `COc1cccc(NC(=O)Cn2cnc3c(nc4n3CCCCC4)c2=O)c1`, the survival was 76% (inactive).

For `CCc1c(C)sc2c1CCN(C(=O)Nc1cc(OC)c(OC)c(OC)c1)C2c1ccccc1` (stereo unspecified), the survival is 25% (active).

For `O=C(CSc1nccn1Cc1ccc(F)cc1)Nc1nc2ccccc2s1`, the survival is 83% (inactive).

For the compound `COc1cccc(CNC(=O)CCCn2c(=O)c3cccn3c3ccc(F)cc32)c1OC`, the survival was 43% (active).

For `Cc1cc(C)c(NC(=O)CCN2C(=O)c3ccccc3Sc3ncccc32)c(C)c1`, the survival was 106% (inactive).

Take `Cc1nc(CC(=O)Nc2ccc(N(C)C)cc2)cs1`: the survival was 45% (active).

In the case of `Cc1ccc(NS(=O)(=O)c2c(C(=O)N3CCCCCC3)c(C)n(C)c2C)cc1F`, the survival was 83% (inactive).

Regarding `Cc1ccc(S(=O)(=O)N2CCc3cc(C(=O)Nc4ccc(C)c(C)c4)ccc32)cc1`, the survival is 60% (inactive).

For the compound `CCOC(=O)c1cc2c(=O)n3ccccc3nc2n(CC2CCCO2)c1=NC(=O)c1ccc(C(C)(C)C)cc1` (stereo unspecified), the survival is 59% (inactive).

As to `Cc1ccc(S(=O)(=O)Nc2cc3c(cc2Cl)n(C)c(=O)c(=O)n3C)cc1`, the survival was 83% (inactive).

Turning to `COc1ccc2c(c1)CC(C(=O)Nc1ccc(OC)cc1OC)CO2` (stereo unspecified), the survival was 89% (inactive).

Regarding `CCOC(=O)N1CCc2c(sc3c2c(=O)n(-c2ccc(CC)cc2)c(=O)n3CC(=O)c2ccc(F)cc2)C1`, the survival is 80% (inactive).

For the compound `Fc1ccc(N2CCN(c3ncnc4[nH]ncc34)CC2)cc1`, the survival is 95% (inactive).

In the case of `O=S(=O)(Nc1ccc(C(F)(F)F)cc1)c1ccc2c(c1)OCCO2`, the survival is 69% (inactive).

As for `CCCc1cnc2c(c1SCC(=O)Nc1c(C)cc(C)cc1C)c(=O)n(C)c(=O)n2C`, the survival was 94% (inactive).

Regarding `O=C(Nc1ccccc1)c1ccncc1`, the survival was 97% (inactive).

For `CCOc1ccc(C(=O)c2cn(CC(=O)Nc3ccc(OC)cc3)c3cc4c(cc3c2=O)OCCO4)cc1`, the survival was 82% (inactive).

For `CCCCN1C(=O)C(O)(c2c(C)[nH]c3ccccc23)c2ccccc21` (stereo unspecified), the survival is 51% (inactive).

Regarding `COc1ccc(CSc2nc3ccncc3n2CC(=O)Nc2ccc(C)c(F)c2)cc1`, the survival is 85% (inactive).

For the compound `COc1cccc(CSc2nc3n(n2)C(CC(C)C)C(C(=O)Nc2ccccc2C)=C(C)N3)c1` (stereo unspecified), the survival was 87% (inactive).

On to `Cc1ccc(Cn2c(C(=O)Nc3ccc(Cl)cc3)cc3sccc32)cc1`, for which the survival is 112% (inactive).

`CCc1nnc(SCc2nc(-c3ccc(OC)c(OC)c3)oc2C)c2cc3sc(C)cc3n12`: the survival was 69% (inactive).

For `Cc1ccc2c(=O)cc(C(=O)Nc3nnc(C)s3)oc2c1`, the survival is 76% (inactive).

For `CCOc1ccc(NS(=O)(=O)c2ccc3[nH]cc(C(=O)NCCOC)c(=O)c3c2)cc1`, the survival was 72% (inactive).

For `Cc1ccc(NC(=O)CSc2nc3c(oc4ccccc43)c(=O)n2-c2ccc(F)cc2)c(C)c1`, the survival is 67% (inactive).

As for `COc1ccc(OC(=O)c2cn(-c3cccc(OC)c3)c(=O)c3ccccc23)cc1`, the survival was 80% (inactive).

On to `O=C(NCc1ccc(F)cc1)C1CCCCN1S(=O)(=O)c1ccc(F)cc1` (stereo unspecified), for which the survival is 32% (active).

Turning to `CCCCCn1c(C(C)NC(=O)c2ccccc2)nc2ccccc21` (stereo unspecified), the survival is 81% (inactive).

On to `Cc1c(Cl)cccc1-c1ccc(C(=O)Nc2ccc(F)cc2)o1`, for which the survival was 1% (active).

On to `O=C(CSc1cn(CC(=O)N2CCCCC2)c2ccccc12)NCc1ccc(F)cc1`, for which the survival was 70% (inactive).

For the compound `Cc1ccc2nc(-c3ccc(NC(=O)COc4c(C)ccc(C)c4C)cc3)sc2c1`, the survival was 38% (active).

With `Cc1ccc(OCc2nc(C#N)c(NCCc3ccccc3)o2)cc1`, the survival is 35% (active).

As to `COc1ccc(-c2nc3ccccc3o2)cc1NC(=O)c1ccc(OCC(C)C)cc1`, the survival is 40% (inactive).

As to `CCCOc1ccc(C(=O)Nc2ccc(-c3cc4ccccc4oc3=O)c(C)c2)cc1`, the survival is 71% (inactive).

Consider `CCOCCCn1c(SCC(=O)Nc2ccccc2CC)nc2ccccc2c1=O`, for which the survival was 80% (inactive).

On to `O=C1CCCN1c1ccc(S(=O)(=O)N2CCCCC2)cc1`, for which the survival was 93% (inactive).

With `FC(F)(F)c1ccc2c(c1)ncc1c(-c3ccccc3)nn(-c3ccccc3)c12`, the survival was 125% (inactive).

Regarding `COc1cccc(CN(C(=O)c2ccc(C(C)(C)C)cc2)C2CCS(=O)(=O)C2)c1` (stereo unspecified), the survival is 70% (inactive).

As to `CC(=O)Nc1ccc(NS(=O)(=O)c2cc(Br)cc3c2N(C(=O)C2CC2)CC3)cc1`, the survival was 74% (inactive).

As to `CC(C)c1ccc(C2=CC(c3ccc(C(C)C)cc3)n3nnnc3N2)cc1` (stereo unspecified), the survival was 67% (inactive).

On to `COc1cccc(-n2c(SCC(=O)Nc3nnc(C)s3)nc3c([nH]c4ccccc43)c2=O)c1`, for which the survival was 60% (inactive).

For the compound `COc1ccccc1C(=O)NCC(=O)O`, the survival was 76% (inactive).

In the case of `Cc1ccc(N2CCN(c3nc4ccccc4n4nnnc34)CC2)c(C)c1`, the survival was 105% (inactive).

As for `Cn1c(=O)nc2n(-c3ccc(Br)cc3)c3cccc(Cl)c3cc-2c1=O`, the survival is 80% (inactive).

With `COc1cc(Nc2ncc3c(n2)CCN(Cc2cc(F)cc(F)c2)C3)cc(OC)c1`, the survival is 67% (inactive).

Take `Cc1ccc(Cl)cc1N1CCN(C(=O)COCc2cc(-c3ccc4c(c3)OCO4)on2)CC1`: the survival was 95% (inactive).

Regarding `COc1ccccc1NC(=O)CSC1=Nc2ccccc2C2=NC(CC(=O)NCc3ccccc3)C(=O)N12` (stereo unspecified), the survival was 71% (inactive).

As for `COc1cccc(NC(=O)c2oc3ccccc3c2NC(=O)C2CCCCC2)c1`, the survival is 66% (inactive).

On to `Cc1cccc(CSc2nc(-c3cccs3)ccc2C#N)c1`, for which the survival is 18% (active).

Turning to `COc1cccc(NS(=O)(=O)c2ccc3c(c2)[C@H]2C=CC[C@H]2[C@@H](c2ccccc2Cl)N3)c1`, the survival was 163% (inactive).

Regarding `O=C(Cn1nc2c(cc1=O)CCCC2)NCc1ccc(Cl)cc1`, the survival is 115% (inactive).

Take `Cc1nc2ccccc2n1CC(O)COc1ccc(C(=O)O)cc1` (stereo unspecified): the survival is 46% (active).

Take `Cc1ccccc1Cn1c(CN2CCC(C(=O)NCCN(C)C)CC2)cc2ccccc21`: the survival is 112% (inactive).
